# High-throughput results (PubChem)
# Compounds with a hit are over-represented: about 7.5% of the library has one in this group of screens.
# Rab9 promoter act: qHTS Assay for Rab9 Promoter Activators. Potency, µM (top dose mostly 9.22 µM), hits mostly activators. 2.8% of 320,000 active. Huh7 Rab9 promoter-luciferase reporter, luminescence, 24 h; further: nearly all actives have a fitted effect of over 60% in size
#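 Using Huh7 cells stably transfected with Rab9 promoter–luciferase, compounds were incubated 24 h at 37 °C, 5% CO2; luciferase luminescence was read 10 min after reagent addition.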
# FLuc modulator: qHTS profiling assay for firefly luciferase inhibitor/activator using purifed enzyme and Km concentrations of substrates (counterscreen for miR-21 project). Luciferin 4-monooxygenase (Photinus pyralis), P08659. purified FLuc, Km substrates, luminescence inhibition. Potency, µM (highest dose often 57.5 µM), most hits filed as inhibitors. 6.9% of 360,000 active; further: nearly all actives have a fitted effect of over 55% in size
# Target sequence (P08659 whole entry, looked up): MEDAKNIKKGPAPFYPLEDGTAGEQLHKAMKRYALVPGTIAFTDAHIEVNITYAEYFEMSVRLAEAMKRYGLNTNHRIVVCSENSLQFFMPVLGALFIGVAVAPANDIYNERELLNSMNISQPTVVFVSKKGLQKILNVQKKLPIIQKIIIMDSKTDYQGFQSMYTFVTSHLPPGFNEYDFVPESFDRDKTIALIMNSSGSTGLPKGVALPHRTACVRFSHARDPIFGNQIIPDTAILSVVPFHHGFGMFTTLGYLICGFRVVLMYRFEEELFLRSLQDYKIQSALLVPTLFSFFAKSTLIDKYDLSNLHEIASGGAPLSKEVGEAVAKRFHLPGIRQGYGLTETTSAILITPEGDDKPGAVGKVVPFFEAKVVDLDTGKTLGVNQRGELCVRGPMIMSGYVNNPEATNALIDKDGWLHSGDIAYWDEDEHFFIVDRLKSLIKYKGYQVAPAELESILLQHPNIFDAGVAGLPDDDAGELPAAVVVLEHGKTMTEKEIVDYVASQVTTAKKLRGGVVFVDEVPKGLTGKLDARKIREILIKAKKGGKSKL
#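 Biochemical qHTS of compounds, final roughly 60 µM downward over six points, against 10 nM purified firefly luciferase using Km concentrations of substrates (10 uM D-luciferin, 10 uM ATP) in Tris acetate pH 7.5 buffer; luminescence output.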
# SMN2 splice up: qHTS Assay for Enhancers of SMN2 Splice Variant Expression. HEK293 SMN2-luciferase splicing reporter, luminescence, 30-36 h. Potency, µM (series often up to 46.1 µM), hits mostly activators. 2.8% of 210,000 active. AID 1458, 2008; further: nearly all actives have a fitted effect of over 55% in size
#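 qHTS luciferase splicing reporter: luminescence rises when SMN2 exon 7 is included in transfected HEK293 cells. Compound exposure lasted 30-36 h at 37C, with 4.5 mM final sodium butyrate as control, followed by a ONE-Glo read.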
# NPC1 prom act: qHTS Assay for NPC1 Promoter Activators. 2.4% of 320,000 active. Huh7 NPC1 promoter luciferase reporter, 24 h. Potency, µM (doses to about 9.22 µM), usual class: activators. AID 485313, 2010; further: nearly all actives have a fitted effect of over 60% in size
#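 Stably transfected Huh7 (NPC1 promoter→luciferase), 1500 cells/well in Opti-MEM + 10% FBS, 2 h settle, then compound 24 h at 37 °C. Luminescence after 10 min with Amplite reagent.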
# ELG1 genotoxic: qHTS screen for small molecules that induce genotoxicity in human embryonic kidney (HEK293T) cells expressing luciferase-tagged ELG1; HEK293T ELG1-luciferase reporter, luminescence, 16 h; AID 504466, 2011; Potency, µM (series often up to 46 µM), hits mostly activators; 1.3% of 330,000 active; further: nearly all actives have a fitted effect of over 60% in size
#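 Reporter readout depends on ELG1 protein level, which increases with genetic stress. After 16 hr compound exposure at 37 °C, luciferase activity was quantified using ONE-Glo.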
# Numbers stand for hits; i = inactive; ? = inconclusive; nt = no result shown; [ ] = remark or other dose. The call rests on the fitted dose curve; in most records, active means well fitted curve in the direction sought with a large enough effect; inconclusive means small, poorly fitted or top-dose-only effect, or another doubt; inactive means no such curve, though single readings can be large; an effect the other way counts as inactive or inconclusive.
SMILES,Rab9 promoter act,FLuc modulator,SMN2 splice up,NPC1 prom act,ELG1 genotoxic
Cc1cc(C)nc(Nc2ccc(O)cc2)n1,i,i,nt,i,i
C(=N\c1nc2ccccc2n1CCN1CCCCC1)/c1ccc2c(c1)OCO2,i,i,i,i,i
CN(C)c1ccc(CNc2nc(-c3ccco3)nn2C(=O)c2cccc([N+](=O)[O-])c2)cc1,nt,i,nt,nt,nt
CC(=O)c1cnc(Nc2cccc(C)c2)s1,2.5µM,?,18µM,?,i
CN(Cc1ccccc1)C(=O)CN(c1ccccc1Cl)S(C)(=O)=O,i,i,nt,i,i
COc1ccccc1/C=N/Nc1cc(C)nc(N2CCOCC2)n1,i,13µM,nt,i,i
CC(C)(C)c1cc(C(=O)N/N=C/c2ccc(-c3ccccc3[N+](=O)[O-])o2)n[nH]1,i,21µM,nt,i,i
CCCS(=O)(=O)Nc1cc(-c2cn3ccc(C)cc3n2)ccc1C,nt,9.5µM,i,nt,nt
O=C(CCCc1nc(-c2ccccc2Cl)no1)NC1CCCCC1,i,i,i,i,i
Cc1ccc(S(=O)(=O)CCC(=O)OCC(=O)N2CCN(c3ccccc3)CC2)cc1,i,i,nt,i,i
CCCCCc1ccc(-c2cn(Cc3cccc(OC)c3)nn2)cc1,i,?,nt,i,i
Cc1ccc(C)c(CSc2nnc(C)c(=O)[nH]2)c1,i,i,i,i,i
COc1cccc(NC(=O)Cn2c(=O)n(Cc3ccccc3)c(=O)c3ccccc32)c1,nt,i,i,nt,nt
COc1ccc(NC(=O)/C(C#N)=C\c2ccc(Br)o2)cc1,i,i,nt,i,i
Cc1csc(SCC(=O)Nc2ccc3c(c2)OCCO3)n1,?,21µM,?,i,?
COC(=O)c1ccccc1NC(=S)NC(=O)COc1ccccc1Cl,i,?,i,i,i
CCn1c(C)nc2cc(C(=O)NNC(=S)Nc3ccccc3OC)ccc21,?,19µM,nt,i,i
CCc1cccc(C)c1NC(=O)C1CCN(S(=O)(=O)c2c(C)noc2/C=C/c2c(C)cc(C)cc2C)CC1,nt,i,nt,nt,nt
CC(C)OC(=O)c1cccc(C(=O)O)n1,i,i,i,i,i
CC(=O)Nc1cccc(/C(C)=N/NC(=O)c2ccc(Cl)cc2Cl)c1,i,19µM,i,i,i
CC(C)c1ccc(/C=N/Nc2ccc(C(=O)O)cc2)cc1,i,0.19µM,i,i,?
CCCn1nc(NC(=O)c2ccco2)c2cc3cc(C)ccc3nc21,i,?,nt,i,i
CC(C(=O)N1CCCCC1)n1sc2ccccc2c1=O (configuration not stated),?,24µM,?,?,?
CCN(CC)C(=O)c1cc(-c2ccc(Br)cc2)on1,3.2µM,9.5µM,?,2µM,?
O=C(Cc1ccccc1)N1CCc2ccccc21,i,i,i,i,?
SMILES,Rab9 promoter act,FLuc modulator,SMN2 splice up,NPC1 prom act,ELG1 genotoxic
Cn1c(/N=C/c2cccs2)nc2ccccc21,i,1.1µM,i,i,i
N#C/C(=C\c1ccc(O)cc1)c1nc2ccccc2o1,?,11µM,nt,?,?
O=C(c1ccco1)N1CCN(C(=O)C(Cc2ccccc2)NS(=O)(=O)c2cccs2)CC1 (configuration not stated),i,i,i,i,i
CCc1nnc(NC(=O)c2sc3nc4c(cc3c2N)CCCCCC4)s1,2.8µM,4.8µM,13µM,?,?
CC1=NN(c2nc(-c3ccc(Cl)cc3)cs2)C(=O)C1,i,15µM,i,i,i
CSCC(=O)Nc1nc(-c2ccc3c(c2)OCCO3)cs1,2.8µM,11µM,11µM,3.2µM,i
COc1ccccc1-c1nnc(-c2ccc(N3CCOCC3)cc2)o1,?,19µM,5.6µM,?,i
O=C(O)c1ccc(C(=O)Nc2ccc(F)cc2)cc1,i,i,nt,i,i
CCN(CC(=O)NCc1ccc(F)cc1)C(=O)COc1ccccc1[N+](=O)[O-],nt,nt,nt,nt,i
O=C(O)c1cccc(Cn2c(Cl)c(/C=N/NC(=O)c3ccccc3O)sc2=O)c1,i,19µM,nt,i,i
O=C(Nc1ccc2c(c1)OCCO2)c1cccc(Cl)c1,2µM,3.01µM,nt,3.16µM,?
Fc1ccc(CSc2nnc(-c3ccccn3)o2)cc1,2.2µM,11µM,nt,1.4µM,?
COc1cccc(NC(=O)NC(=O)c2c(C)cc(Cl)nc2Cl)c1,i,i,nt,i,i
Cn1c(=O)c2ccccc2n(CC(=O)NC2CCCCC2)c1=O,i,i,nt,i,i
Cc1cccc(-n2ncc3c(NCCN4CCOCC4)ncnc32)c1,i,?,i,i,i
CC(=O)Nc1ccc(/C=C2\Sc3ccccc3C2=O)cc1,i,0.38µM,nt,i,?
COc1ccc(S(=O)(=O)N(C)CC(=O)Nc2cccc(C(C)=O)c2)cc1C,nt,i,i,nt,nt
COC(=O)c1ccccc1NC(=O)c1cccc(COc2ccccc2Cl)c1,0.45µM,17µM,11µM,?,?
